The values below come from the supplement of paper PMC10503962.

The test has as its system Trichuris muris adult worms. Description: mean motility score (Paragon pixel variance) of adult worms (arbitrary units); higher = more motile worms, i.e. less anthelmintic effect; extreme values may be limits of the assay. The following applies: 100 µM; 24 h. The procedure, abridged:
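In 96-well plates, one adult Trichuris muris worm from infected NOD SCID mice went into each well with 100 μL RPMI-1640, antibiotics and drug at 100 μM (1% v/v DMSO). After 24 h at 37°C and 5% CO2, the plates were filmed on an automated phenotyping platform. Paragon pixel-variance analysis gave the motility score, which was averaged across replicate wells.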

In the case of `O=C(c1ccccc1)c1ccc2n1CCC2C(=O)O` (configuration not stated) [ketorolac], the mean motility score came out at 2460.
Consider `COc1cc2nccc(Oc3ccc(NC(=O)C4(C(=O)Nc5ccc(F)cc5)CC4)cc3)c2cc1OC` [cabozantinib], for which the mean motility score worked out at 3950.
Turning to `CCOc1ccc2ccccc2c1C(=O)N[C@@H]1C(=O)N2[C@@H]1SC(C)(C)[C@@H]2C(=O)[O-].O.[Na+]` [nafcillin sodium monohydrate], the mean motility score is 3570.
The figure for `O=C(c1ccc(F)cc1)C1CCN(CCn2c(=O)[nH]c3ccccc3c2=O)CC1` [ketanserin] is 3020.
For `O=C(O)c1cc(-c2ccc(F)cc2F)ccc1O` [diflunisal] the value was 1040; for `CNC[C@H](O)c1cccc(O)c1` [phenylephrine], 3950; for `Nc1ccn([C@H]2CC[C@@H](CO)O2)c(=O)n1` [zalcitabine], 3920.
For `NCC[C@H](O)C(=O)N[C@@H]1C[C@H](N)[C@@H](O[C@H]2O[C@H](CN)[C@@H](O)[C@H](O)[C@H]2O)[C@H](O)[C@H]1O[C@H]1O[C@H](CO)[C@@H](O)[C@H](N)[C@H]1O.O=S(=O)(O)O` [amikacin sulfate] the value was 3880; for `CN1CCC(=C2c3ccccc3CC(=O)c3sccc32)CC1` [ketotifen], 2220; for `C[C@H]1O[C@@H](O[C@H]2[C@@H](O)C[C@H](O[C@H]3[C@@H](O)C[C@H](O[C@H]4CC[C@@]5(C)[C@H](CC[C@@H]6[C@@H]5CC[C@]5(C)[C@@H](C7=CC(=O)OC7)CC[C@]65O)C4)O[C@@H]3C)O[C@@H]2C)C[C@H](O)[C@@H]1O` [digitoxin], 3060.
The compound `NC(=O)OCC(COC(N)=O)c1ccccc1` [felbamate] yielded a mean motility score of 5470.
For `CC1(C)NC(=O)N(c2ccc([N+](=O)[O-])c(C(F)(F)F)c2)C1=O` [nilutamide], the mean motility score came to 1900.
For `CCCCOc1ccc(OCCCN2CCOCC2)cc1.Cl` [pramoxine hydrochloride] the value was 1260.
The figure for `CCCCNc1cc(C(=O)O)cc(S(N)(=O)=O)c1Oc1ccccc1` [bumetanide] is 4880; for `Cc1cc(Nc2ncc(Cl)c(Nc3ccccc3S(=O)(=O)C(C)C)n2)c(OC(C)C)cc1C1CCNCC1` [ceritinib] it is 1.33; for `Cc1nc(Nc2ncc(C(=O)Nc3c(C)cccc3Cl)s2)cc(N2CCN(CCO)CC2)n1` [dasatinib] it is 1190.
The figure for `Cc1nnc(NS(=O)(=O)c2ccc(N)cc2)s1` [sulfamethizole] is 3570; for `Cc1cccc(N(C)C(=S)Oc2ccc3ccccc3c2)c1` [tolnaftate] it is 2620.
`COC(=O)CCC(=O)CN.Cl` [methyl aminolevulinate hydrochloride] registered a mean motility score of 2550.
In the case of `CCCCCCCCCCC[C@@H](C[C@@H]1OC(=O)[C@H]1CCCCCC)OC(=O)[C@H](CC(C)C)NC=O` [orlistat], the mean motility score was 3180.
The compound `NS(=O)(=O)c1cc(Cl)c(Cl)c(S(N)(=O)=O)c1` [dichlorphenamide] displayed a mean motility score of 752.
For `Cc1cc2c(s1)Nc1ccccc1N=C2N1CCN(C)CC1` [olanzapine] the value was 454; for `CCOC(=O)c1ncn2c1CN(C)C(=O)c1cc(F)ccc1-2` [flumazenil], 3230; for `COc1cc(C(C)=O)ccc1OCCCN1CCC(c2noc3cc(F)ccc23)CC1` [iloperidone], 1950.
The compound `CCc1nc(N)nc(N)c1-c1ccc(Cl)cc1` [pyrimethamine] came in with a mean motility score of 2930.
The figure for `CN1CCN(CCOc2cc(OC3CCOCC3)c3c(Nc4c(Cl)ccc5c4OCO5)ncnc3c2)CC1` [saracatinib] is 1640.
The figure for `COC1=C(OC)C(=O)C(C/C=C(\C)CC/C=C(\C)CC/C=C(\C)CC/C=C(\C)CC/C=C(\C)CC/C=C(\C)CC/C=C(\C)CC/C=C(\C)CC/C=C(\C)CCC=C(C)C)=C(C)C1=O` [ubidecarenone] is 2770; for `CC(O)(P(=O)(O)O)P(=O)(O)O` [etidronic acid] it is 3300.
For `NC(=O)c1ncn([C@@H]2O[C@H](CO)[C@@H](O)[C@H]2O)c1O` [mizoribine] the value was 2990; for `Clc1ccc2c(c1)CCc1cccnc1C2=C1CCNCC1` [desloratadine], 930; for `CCCNC(=O)NS(=O)(=O)c1ccc(Cl)cc1` [chlorpropamide], 2860.
As for `Cc1nnc(SCC2=C(C(=O)[O-])N3C(=O)[C@@H](NC(=O)Cn4cnnn4)[C@H]3SC2)s1.[Na+]` [cefazolin sodium], the mean motility score worked out at 1680.
